HT1080 IDH1KD tx: toxicity to HT-1080 IDH1 knockdown cells (counter line); HT-1080 IDH1 knockdown viability, ATP luminescence, 48 h; Potency, µM (series often up to 46.1 µM), for inactives: at the highest dose activity, negative = toxicity, usual class: cytotoxic; 360,000 compounds, 2% hits; AID 686971;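 further: 0% = DMSO wells and -100% = cell-free medium wells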
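% activity derives from luminescence (CellTiter-Glo), normalised to DMSO and no-cell wells. HT-1080-IDH1KD cells, 750/well, had 48 h compound exposure at 37 °C.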
KB-3-1 tox: KB-3-1 parental cell cytotoxicity | 400,000 compounds, 1.4% hits | KB-3-1 viability, CellTiter-Glo ATP luminescence, 72 h | Potency, µM (top dose mostly 46.1 µM), most hits filed as cytotoxic; further: nearly all actives have a fitted effect of over 60% in size
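Here the drug-naive KB-3-1 line serves as comparator for MDR sub-line selectivity; cells received compound titrations, 72 h at 37 °C, then CellTiter-Glo readout.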
DT40 TDP1 CPT: growth inhibition of DT40 Tdp1-/-;hTDP1 cells with camptothecin (screen for TDP1 inhibitors). chicken DT40 Tdp1-/-;hTDP1 cells + 20 nM CPT, ATP luminescence, 48 h. Potency, µM (titrated, usually from 46.2 µM), for the others: at the top dose activity change, negative = growth inhibition, hits mostly inhibitors. 420,000 compounds, 12% hits; further: nearly all actives have a fitted effect of over 55% in size
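Cell growth measured by CellTiter-Glo luminescence after a minimum 48 h, 37 C compound exposure with 20 nM CPT in Tdp1-knockout DT40 cells stably expressing hTDP1, seeded 400/well; qHTS titration format.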
KB-V1 MDR tox: KB-V1 MDR subline cytotoxicity. KB-V1 MDR cells viability, CellTiter-Glo, 72 h. AID 1347076. 400,000 compounds, 3.4% hits. Potency, µM (doses to about 46.1 µM), actives largely listed as cytotoxic; further: nearly all actives have a fitted effect of over 60% in size
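Drug-selected KB-V1 cells, grown in DMEM lacking phenol red with 10% FBS, receive compound titrations; after three days at 37 degrees C, surviving cell ATP is quantified by CellTiter-Glo luminescence and responses normalized and curve-fitted.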
DT40 TDP1 no CPT: qHTS for Inhibitors of human tyrosyl-DNA phosphodiesterase 1 (TDP1): qHTS in cells in absence of CPT; DT40 Tdp1-/- hTDP1 cells, no CPT, ATP luminescence, 48 h; Potency, µM (series often up to 46.2 µM), without a hit: at the highest dose activity change, negative = growth inhibition, most hits filed as inhibitors; 420,000 compounds, 15% hits; AID 686978, 2013; further: nearly all actives have a fitted effect of over 55% in size
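Chicken DT40 Tdp1-/- cells stably complemented with human TDP1 were seeded at 400 cells/well with DMSO in place of 20 nM camptothecin. After compound pinning, cells grew at least 48 hr at 37 °C; viability read by CellTiter-Glo luminescence.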
HT1080-NT tox: kills 2HG-producing HT-1080-NT fibrosarcoma cells; 360,000 compounds, 1.6% hits; HT-1080-NT fibrosarcoma viability, CellTiter-Glo ATP luminescence, 48 h; Potency, µM (highest dose often 46.1 µM), for inactives: at the highest dose activity, negative = less viability, usual class: cytotoxic;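 further: NT is the 2HG producing partner of a matched IDH1 knockdown line; 0% = DMSO-treated cells and -100% = media-only wells without cells; nearly all actives have a fitted effect of over 55% in size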
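Compounds were tested in concentration-response format on HT-1080-NT cells for 48 hours at 37 degrees C. Cell viability came from CellTiter-Glo luminescence; curves were classified by r2, response magnitude and activity.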
The depositor's hits bear a star; i = inactive; ? = inconclusive; nt = no result given; [ ] = dose if it differs, or a comment. Only some compounds are listed: those with a hit (about 19% of all), similar ones and a draw of the others. The call rests on the fitted dose curve; in most records, active means well fitted curve in the direction sought with a large enough effect; inconclusive means small, poorly fitted or top-dose-only effect, or another doubt; inactive means no such curve, though single readings can be large; an effect the other way counts as inactive or inconclusive. Unless noted, on the % scale 0 is the no-effect control and ±100 the full control effect; potency means the concentration at half of the fitted maximal effect.

SMILES | HT1080 IDH1KD tx | KB-3-1 tox | DT40 TDP1 CPT | KB-V1 MDR tox | DT40 TDP1 no CPT | HT1080-NT tox
CCOc1ccc(C(C(=O)NCC2CCCO2)N(C(=O)c2snc(C(N)=O)c2N)c2ccc(F)cc2)cc1 (centres undefined) | 0.0% | i | 18.4µM* | i | ? | 1.2%
COc1ccc(OC)c(/C=N/NC(=O)c2ccncc2)c1 | 9.7% | i | 24.7% | i | -2.4% | -0.1%
Cn1c(=O)c2c(ncn2CC(O)CNc2ccc(Br)cc2)n(C)c1=O (centres undefined) | 1.5% | i | -25.8% | i | ? | -8.6%
CCN1CCc2c(sc(NC(=O)c3ccc(S(=O)(=O)N4CCOCC4)cc3)c2C(=O)OC)C1 | ? | i | 8.2µM* | i | ? | ?
C[C@@H]1CN([C@H](C)CO)S(=O)(=O)c2ccc(Br)cc2O[C@H]1CN(C)C(=O)C1CCCCC1 | -10.7% | ? | 25.9µM* | i | 13µM* | -12.4%
CCCCc1nc2sc3c(=O)n(N)cnc3c2c2c1CCCC2 | -1.1% | i | -25.0% | i | ? | 7.2%
Cc1cccc(N2CCN(C(=O)Cn3c(=O)c4cccn4c4ccc(F)cc43)CC2)c1C | nt | nt | 20.6µM* | nt | 10.3µM* | nt
O=C(CCCCCn1c(=O)[nH]c2ccccc2c1=O)NCc1ccccc1 | nt | i | -21.2% | i | -28.1% | nt
COc1cccc(NC(=O)c2oc3ccccc3c2NC(=O)C2CC2)c1 | ? | i | ? | i | ? | -25.4%
COc1ccccc1-n1cnc2c(c1=O)c1nc3ccccc3nc1n2CCc1ccccc1 | 17.6% | i | 20.6µM* | i | 16.4µM* | 19.4%
NC(=O)c1ccccc1NC(=O)COc1ccc2c(c1)OCO2 | -11.5% | i | 7.6% | i | ? | -8.0%
O=C(NC(=S)Nc1nc2c(ccc3ccccc32)s1)c1cccs1 | 16.0% | i | ? | ? | 14.6µM* | 2.2%
COc1ccc(-c2cnnn2-c2ccc(NC(=O)c3ccccc3OC)cc2)cc1 | nt | ? | 20.6µM* | i | ? | nt
COC(=O)c1c(NC(=O)c2ccc(C)c(S(=O)(=O)Nc3ccccc3C)c2)sc2c1CCCC2 | 9.6% | i | ? | 23.1µM* | ? | 6.1%
C/C(=N\NC(=O)COc1ccccc1-c1ccccc1)c1cccnc1 | -11.4% | i | ? | ? | 20.6µM* | -13.4%
CN(Cc1cn(Cc2cccc(C(F)(F)F)c2)nn1)C1CN(Cc2cn(Cc3cccc(C(F)(F)F)c3)nn2)S(=O)(=O)C1 (centres undefined) | -5.7% | i | 13µM* | ? | 13µM* | -17.2%
CCCCCCn1cc(CN2CC(N3CCN(C4CCN(C)CC4)CC3)CS2(=O)=O)nn1 (centres undefined) | 15.8% | i | 0.2% | i | -8.6% | 12.5%
COc1ccc(NC(=O)CN(C)C(=O)CC2CCCC2)cc1 | 2.3% | i | -1.1% | i | -9.0% | -1.5%
COc1cccc(/C=N/NC(=O)c2ccc(-c3ccccc3)cc2)c1O | ? | 5.8µM* | 5.17µM* | ? | 4.61µM* | ?
O=C(Nc1cccnc1)C1=NN(C2CCS(=O)(=O)C2)C(=O)CC1 (centres undefined) | 7.5% | i | -17.0% | i | -26.0% | 8.3%
CCOC(=O)c1c(-c2ccc(Cl)cc2)c(C#N)c(=O)n(N)c1N | -21.7% | i | ? | i | 0.517µM* | -16.5%
COc1cc(C=CC(=O)c2cc(OC)c(OC)c(OC)c2)cc(OC)c1OC | 23.1µM* | 6.51µM* | 5.8µM* | ? | 5.8µM* | ?
Cc1nc2ccccn2c1C(=O)/C=C/c1ccc(F)cc1 | -1.1% | 16.4µM* | ? | 16.4µM* | 20.6µM* | -24.7%
COc1ccccc1C1=NOC(Cn2c(NCC3CCCO3)nc3c2c(=O)n(C)c(=O)n3C)C1 (centres undefined) | 8.3% | i | -2.5% | ? | ? | -2.4%
Cc1cccn2c(CN3CCCN(C=O)CC3)c(C(=O)N(C)CCc3ccccc3)nc12 | -0.8% | i | -10.4% | i | -14.6% | -1.7%
SMILES | HT1080 IDH1KD tx | KB-3-1 tox | DT40 TDP1 CPT | KB-V1 MDR tox | DT40 TDP1 no CPT | HT1080-NT tox
O=C(c1ccco1)N(Cc1cc2cc3c(cc2nc1N1CCOCC1)CCC3)CC1CCCO1 (centres undefined) | nt | nt | 12.9%[9.04 µM] | nt | 1.3% | nt
Cc1occc1-c1nnc(SCC(N)=O)n1Cc1ccccc1 | -3.8% | i | 1.0% | i | 1.7% | 0.3%
Cc1noc(C)c1S(=O)(=O)N1CCC(C(=O)NCCN2CCC(C)CC2)CC1 | 1.8% | i | -10.9% | i | 5.7% | 2.1%
COc1ccc(-c2nc3ccccc3s2)cc1NC(=O)c1cc2ccccc2o1 | nt | i | -11.0% | i | -17.7% | nt
COc1ccc(C#Cc2c(-c3ccsc3)oc3ccc(N4CCOCC4)cc23)cc1 | 5.2% | i | ? | i | -20.2% | -0.7%
Cc1csc2c(N3CCN(C(=O)Nc4ccccc4)CC3)ncnc12 | -17.6% | i | 9.2µM* | i | 16.4µM* | -29.2%
CCOC(=O)c1ccc(N=Cc2nc(-c3ccccc3)oc2OC(C)=O)cc1 | -7.7% | i | 9.2µM* | i | 6.51µM* | -14.0%
COc1cc(/C=C/C(=O)OCC(=O)N(C)Cc2ccccc2)cc(OC)c1OC | 5.4% | i | ? | ? | ? | 2.3%
CC(C)(C)C1CCN2CCCC(c3ccc([N+](=O)[O-])cc3)(C1)C21OCCO1 (centres undefined) | 12.2% | ? | 20.6µM* | ? | ? | 10.0%
C/C(=C\C(=O)c1ccc(C)o1)Nc1ccc2c(c1)OCO2 | 6.7% | i | -7.3% | i | -18.0% | 7.2%[9.24 µM]
O=c1cc(-c2ccc(Cl)cc2)oc(=O)[nH]1 | 3.0% | i | 7.3% | i | -0.6% | 0.6%
COc1ccc(CN2C(=O)c3ccccc3C2C(=O)NC2CCCC2)c(OC)c1 (centres undefined) | -3.4% | i | 2.3% | 3.66µM* | -13.6% | 8.9%
CNC(=O)c1cc2c(ccc3ccccc32)o1 | 1.1% | i | 1.8% | i | 0.3% | 1.3%
O=C(NC1CCCC1)c1cc2c(ccc3ccccc32)o1 | -11.6% | ? | ? | ? | 20.6µM* | -13.0%
